PubChem BioAssay
Active and inactive are the calls of the source.

What was measured:
[1] = small molecules captured by biotinylated probe aFSTL3 – biochemical, small-molecule microarray, fluorescence 635/667, stem cell growth factor project, primary screen (AID 1064); conditions: higher = more signal;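 note: measures binding of the biotinylated anti-FSTL3 antibody to printed compounds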
[2] = binders from COS7 lysate, DM2A8 probe, primary screen, torsin A project, cell lysate, small-molecule microarray, fluorescence 635/667 (AID 1065); conditions: higher = more signal, COS7 lysate expressing mutant human TOR1A
[3] = small molecules captured by biotinylated probe aFGF2 – biochemical, small-molecule microarray, fluorescence 635/667, stem cell growth factor project, primary screen (AID 1067); conditions: higher = more signal;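 note: measures binding of biotinylated aFGF2 protein to printed compounds on slides; z-score merges feature fluorescence and signal-to-noise across triplicate slides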
[4] = small molecules captured by biotinylated probe aFGF10 – biochemical, small-molecule microarray, fluorescence 635/667, stem cell growth factor project, primary screen (AID 1071); conditions: higher = more signal;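 note: score merges 667 nm spot intensity and signal to noise from triplicate slides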
[5] = biological target: Neurogenic locus notch homolog protein 2 (Homo sapiens) (UniProt Q04721); assay: small molecules binding Notch2 protein – biochemical, small-molecule microarray, 635 nm fluorescence, stem cell growth factors, primary screen (AID 1073); conditions: higher = more signal
Chain of Neurogenic locus notch homolog protein 2 (Homo sapiens) (Q04721 whole entry, looked up, canonical isoform): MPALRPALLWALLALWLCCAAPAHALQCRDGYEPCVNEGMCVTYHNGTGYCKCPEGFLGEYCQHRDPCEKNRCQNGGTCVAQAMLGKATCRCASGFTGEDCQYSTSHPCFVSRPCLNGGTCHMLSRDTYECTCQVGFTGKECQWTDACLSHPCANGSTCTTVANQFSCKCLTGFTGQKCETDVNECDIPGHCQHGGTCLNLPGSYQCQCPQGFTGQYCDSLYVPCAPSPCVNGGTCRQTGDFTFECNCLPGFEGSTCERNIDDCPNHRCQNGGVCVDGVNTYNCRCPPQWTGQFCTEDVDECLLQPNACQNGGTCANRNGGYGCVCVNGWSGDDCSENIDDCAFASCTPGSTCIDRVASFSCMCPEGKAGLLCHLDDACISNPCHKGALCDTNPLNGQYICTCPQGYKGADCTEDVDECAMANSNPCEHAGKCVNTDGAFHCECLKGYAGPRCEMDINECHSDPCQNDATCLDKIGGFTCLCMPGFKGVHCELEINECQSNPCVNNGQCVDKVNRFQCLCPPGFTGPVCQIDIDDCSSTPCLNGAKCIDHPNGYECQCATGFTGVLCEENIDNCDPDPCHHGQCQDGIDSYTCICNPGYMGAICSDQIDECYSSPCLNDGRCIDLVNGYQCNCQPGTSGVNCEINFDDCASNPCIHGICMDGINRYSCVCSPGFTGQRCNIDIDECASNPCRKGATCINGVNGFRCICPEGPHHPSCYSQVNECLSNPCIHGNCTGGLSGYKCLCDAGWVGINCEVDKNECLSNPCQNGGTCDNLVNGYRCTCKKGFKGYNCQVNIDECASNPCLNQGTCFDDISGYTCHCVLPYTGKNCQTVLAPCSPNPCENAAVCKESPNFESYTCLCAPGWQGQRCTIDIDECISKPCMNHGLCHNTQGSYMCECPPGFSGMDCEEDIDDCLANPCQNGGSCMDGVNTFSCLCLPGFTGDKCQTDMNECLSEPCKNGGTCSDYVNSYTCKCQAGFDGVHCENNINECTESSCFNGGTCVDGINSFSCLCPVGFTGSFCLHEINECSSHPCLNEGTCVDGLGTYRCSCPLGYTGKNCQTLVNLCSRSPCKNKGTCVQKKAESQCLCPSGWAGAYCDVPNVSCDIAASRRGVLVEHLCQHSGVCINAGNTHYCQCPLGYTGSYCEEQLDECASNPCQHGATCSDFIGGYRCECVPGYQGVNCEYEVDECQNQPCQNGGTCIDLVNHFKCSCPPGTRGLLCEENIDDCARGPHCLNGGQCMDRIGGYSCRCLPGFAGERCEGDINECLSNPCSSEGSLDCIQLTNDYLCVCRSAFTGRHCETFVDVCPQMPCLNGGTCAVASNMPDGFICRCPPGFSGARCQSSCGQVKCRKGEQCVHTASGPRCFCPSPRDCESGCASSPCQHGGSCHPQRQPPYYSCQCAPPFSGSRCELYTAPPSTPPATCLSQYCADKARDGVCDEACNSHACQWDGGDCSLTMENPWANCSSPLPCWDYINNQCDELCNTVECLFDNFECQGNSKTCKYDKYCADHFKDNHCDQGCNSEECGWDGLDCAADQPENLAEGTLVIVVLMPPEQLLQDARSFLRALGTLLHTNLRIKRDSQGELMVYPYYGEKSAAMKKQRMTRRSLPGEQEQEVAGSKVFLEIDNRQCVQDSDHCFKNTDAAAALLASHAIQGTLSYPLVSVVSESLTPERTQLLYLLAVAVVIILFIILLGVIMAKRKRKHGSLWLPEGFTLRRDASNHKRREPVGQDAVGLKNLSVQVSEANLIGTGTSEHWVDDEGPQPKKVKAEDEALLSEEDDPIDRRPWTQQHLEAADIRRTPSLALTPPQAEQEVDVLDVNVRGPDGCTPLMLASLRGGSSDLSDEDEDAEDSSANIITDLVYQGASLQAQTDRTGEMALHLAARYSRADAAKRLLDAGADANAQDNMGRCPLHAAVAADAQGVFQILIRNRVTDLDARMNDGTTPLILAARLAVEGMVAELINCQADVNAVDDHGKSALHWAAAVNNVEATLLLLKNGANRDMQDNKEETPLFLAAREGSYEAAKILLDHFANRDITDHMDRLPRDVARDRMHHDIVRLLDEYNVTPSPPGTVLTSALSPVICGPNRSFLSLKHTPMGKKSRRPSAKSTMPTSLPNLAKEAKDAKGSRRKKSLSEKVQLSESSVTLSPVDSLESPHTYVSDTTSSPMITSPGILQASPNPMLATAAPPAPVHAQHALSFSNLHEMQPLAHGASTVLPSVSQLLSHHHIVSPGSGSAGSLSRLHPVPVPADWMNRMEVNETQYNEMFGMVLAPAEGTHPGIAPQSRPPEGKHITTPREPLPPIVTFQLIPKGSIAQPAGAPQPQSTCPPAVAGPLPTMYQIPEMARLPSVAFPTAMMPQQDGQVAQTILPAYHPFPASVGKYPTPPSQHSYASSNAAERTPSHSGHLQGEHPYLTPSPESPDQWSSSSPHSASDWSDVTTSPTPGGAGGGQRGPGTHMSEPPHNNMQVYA

[6] = biological target: Pro-neuregulin-1, membrane-bound isoform (Homo sapiens) (UniProt Q02297); assay: small molecules binding neuregulin-1 protein – biochemical, small-molecule microarray, fluorescence 635/667, psychiatric disease protein project, primary screen (AID 1075); conditions: NRG1 binding, 635 nm fluorescence, higher = more signal;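 note: score combines 667 nm spot fluorescence with signal to noise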
[7] = tested on: Neuregulin-1 EGF-like domain; assay: small molecules binding NRG1 EGF domain – biochemical, small-molecule microarray, 635 nm fluorescence, primary screen (AID 1081); conditions: higher = more signal;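 note: binding of the protein to compounds printed on small-molecule microarray slides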
[8] = FRG1 expression reporter modulators in myotubes – cell-based, C2C12 myotubes, firefly/Renilla luciferase, luminescence, FRG1 inhibition for FSHD, primary screen (AID 1084); conditions: FRG1 promoter luciferase, higher = more signal, called active from +8 up or from −8 down
[9] = small molecules captured by biotinylated probe aFST – biochemical, small-molecule microarray, fluorescence 635/667, stem cell growth factor project, primary screen (AID 1086); conditions: higher = more signal;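 note: score merges 667 nm fluorescence with signal-to-noise of each printed compound spot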
[10] = binders of probe aHhip on microarray, primary screen, stem cell growth factor project, biochemical, small-molecule microarray, fluorescence 635/667 (AID 1087); conditions: higher = more signal;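 note: score merges spot fluorescence at 667nm with spot signal to noise ratio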
[11] = tested on: PRMT1 (protein arginine N-methyltransferase 1); assay: small molecules binding arginine methyltransferase PRMT1 – biochemical, small-molecule microarray, 635 nm fluorescence, primary screen (AID 1088); conditions: higher = more signal;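 note: binding of Prmt1 protein to compounds spotted on small-molecule microarray slides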
[12] = growth effects on S. cerevisiae YJM789 – YJM789 clinical isolate, OD600, 24 h, basal, primary screen (AID 1089); conditions: higher = more signal, called active from +8 up or from −8 down;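 note: growth of clinical yeast isolate S. cerevisiae YJM 789 seeded 1000 cells per well; test concentration not given here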
[13] = S. pombe growth modifiers, basal conditions – strain 972, OD600, 24 h, no modulator, primary screen (AID 1090);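 note: basal condition with compound alone and no growth modifier present; test concentration not given here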; conditions: S. pombe 972 growth, higher = more signal, called active from +8 up or from −8 down
[14] = budding yeast growth modifiers under rapamycin – strain BY4716, OD600, 96 h, primary screen (AID 1091); note: test concentration not given here; conditions: S. cerevisiae BY4716 + rapamycin, higher = more signal, called active from +8 up or from −8 down
[15] = biological target: Torsin-1A-interacting protein 2 (Homo sapiens) (UniProt Q8NFQ8); assay: small molecules binding lysate-expressed LULL1 – cell lysate, human LULL1 lysate, 635/667 nm fluorescence, primary screen (AID 1092); conditions: small-molecule microarray, hLULL1 lysate binding, 635 nm fluorescence; higher = more signal;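 note: probe is lysate of COS7 cells overexpressing human LULL1; score merges per-feature 667 nm fluorescence with signal-to-noise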
[16] = optical density change of DRC41 E. coli – strain DRC41, OD650, 24 h, E. coli filamentation project, primary screen (AID 1093);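 note: MC1000 strain lacking acrAB efflux and sulA so SOS filamentation is blocked; test concentration not given here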; conditions: E. coli DRC41 growth, higher = more signal, called active from +8 up or from −8 down
[17] = probe aLefty2 binding to arrayed compounds – biochemical, biotinylated probe, 635/667 nm fluorescence, primary screen (AID 1094); conditions: small-molecule microarray, higher = more signal;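 note: score merges spot fluorescence near 667 nm with spot signal-to-noise ratio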
[18] = tested on: Noggin (protein binding on small-molecule microarray); assay: small molecules binding Noggin protein – biochemical, 635/667 nm fluorescence, primary screen (AID 1095); conditions: 635 nm fluorescence, higher = more signal;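 note: score merges 667 nm feature fluorescence with signal to noise over triplicate slides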
[19] = biological target: Neurogenic locus notch homolog protein 3 (Homo sapiens) (UniProt Q9UM47); assay: small molecules binding NOTCH3 protein – biochemical, 635/667 nm fluorescence, primary screen (AID 1096); conditions: small-molecule microarray, 635 nm fluorescence, higher = more signal
Chain of Neurogenic locus notch homolog protein 3 (Homo sapiens) (Q9UM47 whole entry, looked up): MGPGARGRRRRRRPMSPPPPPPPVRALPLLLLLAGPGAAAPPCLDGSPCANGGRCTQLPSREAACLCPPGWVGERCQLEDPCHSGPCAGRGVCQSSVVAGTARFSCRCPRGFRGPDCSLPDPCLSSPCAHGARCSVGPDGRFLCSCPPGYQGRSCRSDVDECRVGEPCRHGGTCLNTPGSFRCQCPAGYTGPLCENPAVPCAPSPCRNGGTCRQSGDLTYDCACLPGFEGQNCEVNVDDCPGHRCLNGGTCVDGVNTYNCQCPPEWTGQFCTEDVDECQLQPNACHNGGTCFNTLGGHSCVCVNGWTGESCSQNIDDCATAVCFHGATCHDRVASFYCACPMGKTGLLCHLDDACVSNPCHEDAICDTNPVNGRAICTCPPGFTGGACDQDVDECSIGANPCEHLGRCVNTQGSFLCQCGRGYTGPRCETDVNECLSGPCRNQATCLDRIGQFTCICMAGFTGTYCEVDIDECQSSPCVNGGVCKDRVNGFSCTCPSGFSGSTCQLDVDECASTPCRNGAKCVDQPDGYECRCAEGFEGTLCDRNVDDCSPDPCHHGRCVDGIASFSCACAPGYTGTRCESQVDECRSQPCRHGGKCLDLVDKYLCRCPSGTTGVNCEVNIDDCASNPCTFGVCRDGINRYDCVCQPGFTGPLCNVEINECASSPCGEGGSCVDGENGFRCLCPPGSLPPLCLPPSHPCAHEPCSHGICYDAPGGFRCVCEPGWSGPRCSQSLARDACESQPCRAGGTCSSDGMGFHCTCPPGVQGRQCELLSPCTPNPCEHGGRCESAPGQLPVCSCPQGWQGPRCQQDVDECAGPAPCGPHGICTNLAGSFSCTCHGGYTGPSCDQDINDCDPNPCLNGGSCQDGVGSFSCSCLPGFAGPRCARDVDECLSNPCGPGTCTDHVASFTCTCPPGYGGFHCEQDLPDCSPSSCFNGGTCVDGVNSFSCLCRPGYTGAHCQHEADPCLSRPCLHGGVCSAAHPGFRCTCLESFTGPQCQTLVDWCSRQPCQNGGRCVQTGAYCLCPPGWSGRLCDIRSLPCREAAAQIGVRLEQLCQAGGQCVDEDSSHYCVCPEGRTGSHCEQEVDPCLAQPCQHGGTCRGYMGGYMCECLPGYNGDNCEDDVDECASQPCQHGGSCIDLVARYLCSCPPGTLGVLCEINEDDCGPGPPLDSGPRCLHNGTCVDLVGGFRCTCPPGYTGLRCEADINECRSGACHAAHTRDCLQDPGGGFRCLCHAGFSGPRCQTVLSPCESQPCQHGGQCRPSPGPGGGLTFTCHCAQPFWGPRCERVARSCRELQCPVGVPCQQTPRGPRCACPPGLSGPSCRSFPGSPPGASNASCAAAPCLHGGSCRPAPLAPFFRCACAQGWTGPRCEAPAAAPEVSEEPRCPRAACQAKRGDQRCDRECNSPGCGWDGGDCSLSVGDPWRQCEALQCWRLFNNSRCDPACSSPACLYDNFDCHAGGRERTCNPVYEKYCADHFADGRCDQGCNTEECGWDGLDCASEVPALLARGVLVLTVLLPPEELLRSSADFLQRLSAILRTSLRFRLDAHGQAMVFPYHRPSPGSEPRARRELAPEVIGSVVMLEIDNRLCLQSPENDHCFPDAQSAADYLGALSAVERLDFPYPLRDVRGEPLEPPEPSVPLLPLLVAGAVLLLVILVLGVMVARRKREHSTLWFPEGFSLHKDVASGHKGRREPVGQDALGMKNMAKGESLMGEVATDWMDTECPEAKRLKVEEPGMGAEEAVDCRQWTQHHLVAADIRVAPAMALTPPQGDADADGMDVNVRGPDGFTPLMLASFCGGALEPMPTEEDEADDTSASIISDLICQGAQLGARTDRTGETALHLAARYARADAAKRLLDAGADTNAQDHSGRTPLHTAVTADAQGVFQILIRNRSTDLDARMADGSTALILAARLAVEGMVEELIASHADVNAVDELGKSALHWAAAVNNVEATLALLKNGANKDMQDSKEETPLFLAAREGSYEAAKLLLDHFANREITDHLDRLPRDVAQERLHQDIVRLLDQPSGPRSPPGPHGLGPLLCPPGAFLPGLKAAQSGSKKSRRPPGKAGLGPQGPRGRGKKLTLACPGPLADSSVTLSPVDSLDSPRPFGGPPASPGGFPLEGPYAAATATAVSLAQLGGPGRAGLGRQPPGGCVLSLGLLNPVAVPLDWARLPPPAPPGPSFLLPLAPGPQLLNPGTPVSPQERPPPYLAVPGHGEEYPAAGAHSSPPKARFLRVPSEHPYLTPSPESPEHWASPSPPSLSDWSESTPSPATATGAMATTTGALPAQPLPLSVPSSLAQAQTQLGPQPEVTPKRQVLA

[20] = probe aEGFR binding to arrayed compounds – biochemical, biotinylated probe, 635/667 nm fluorescence, primary screen (AID 1097); conditions: small-molecule microarray, higher = more signal;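 note: probe is a biotinylated anti-EGFR antibody binding compounds printed on slides; score combines fluorescence near 667 nm and signal to noise of each spot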

Row | Structure (SMILES) | composite z-score [1] | composite z-score [2] | composite z-score [3] | composite z-score [4] | composite z-score [5] | composite z-score [6] | composite z-score [7] | z-score [8] | composite z-score [9] | composite z-score [10] | composite z-score [11] | z-score [12] | z-score [13] | z-score [14] | composite z-score [15] | z-score [16] | composite z-score [17] | composite z-score [18] | composite z-score [19] | composite z-score [20]
1 | C=C(COC)C(=O)CC[C@@H](OC(=O)c1cccnc1)c1ccc(OCCO)cc1 | 0.193 | 0.112 | -0.172 | 0.182 | 1.02 | 0.403 | 1.49 | -1.32 (inactive) | 0.343 | -0.0237 | 1.2 | -10.9 (active) | -20.4 (active) | -3.62 (inactive) | 0.204 | -0.653 (inactive) | 0.0047 | 0.992 | 0.431 | 0.167
2 | CC(C)C(=C=CC[C@H](O)c1ccc(OCCO)cc1)C[C@H](O)c1ccccn1 | -0.331 | -0.0844 | -0.129 | 0.679 | -0.0686 | 0.243 | 1.28 | -0.0915 (inactive) | -0.249 | -0.0618 | 1.52 | 0.758 (inactive) | -1.29 (inactive) | -0.132 (inactive) | 1.18 | 0.714 (inactive) | -0.142 | 1.28 | 0.481 | -0.146
3 | C=C(C)C1CCC(C(O)C2C=CC3C(=O)N(C)C(=O)C3N2N2CCCCC2)CC1 (stereo not given) | 0.207 | -0.222 | 0.118 | 0.82 | 1.62 | 1.45 | 1.24 | 1.17 (inactive) | 1.23 | 0.134 | 1.53 | 1.26 (inactive) | 0.642 (inactive) | 2.25 (inactive) | 3.04 | -0.867 (inactive) | 0.398 | 0.758 | 1.04 | 0.368
4 | C[N+](C)(C)CCCCCCNC(=O)[C@H]1C[C@H]2C(=O)NCC(=O)N2[C@H]1c1ccc(O)cc1 | -0.411 | 0.71 | -0.0973 | 0.776 | 0.0422 | 1.52 | 1.17 | 4.03 (inactive) | 0.358 | -0.744 | 1.46 | -0.374 (inactive) | 0.332 (inactive) | -0.489 (inactive) | 2.88 | 0.376 (inactive) | -0.413 | 1.6 | 1.05 | -0.12
5 | C=C(/C(=C/C[C@H](OC(C)=O)c1ccccc1OCCO)c1cc(C(=O)OC)ccc1OC)C(C)C | -0.243 | -0.415 | -0.0222 | 0.826 | -0.0413 | 0.0648 | 1.09 | -0.976 (inactive) | -0.36 | 0.126 | 0.617 | 0.946 (inactive) | -1.2 (inactive) | -0.376 (inactive) | 1.04 | 1.18 (inactive) | -0.141 | 0.295 | -0.189 | 0.509
6 | CN(C)C(=O)C1N=C(c2ccc(OCCCO)cc2)N(c2ccccc2)O1 (stereo not given) | -0.135 | 0.18 | 0.0097 | 0.929 | 1.19 | 0.869 | 1.39 | 4.85 (inactive) | 0.514 | 0.107 | 1.56 | -0.0944 (inactive) | -1.17 (inactive) | -0.582 (inactive) | 1.72 | 1.15 (inactive) | -0.244 | 1.41 | 1.05 | 0.123
7 | CN(C)CCCNC(=O)[C@@]1(C)c2ccccc2C(=O)N(Cc2ccccc2)[C@H]1c1ccc(CO)cc1 | 1.2 | -0.333 | -0.116 | -0.305 | -0.675 | 1.62 | 0.562 | -0.839 (inactive) | -0.0584 | -0.0074 | 0.988 | -0.466 (inactive) | -0.505 (inactive) | -0.577 (inactive) | 2.82 | 1.16 (inactive) | 0.151 | 0.0474 | -0.652 | -0.0639
8 | C=CCOC(=O)[C@H]1[C@@H]2C(=O)O[C@@H](c3ccccc3)[C@@H](c3ccccc3)N2[C@@H](c2ccc(OCCOC(=O)[C@@H]3C[C@@H]4C(=O)N5CCC[C@H]5C(=O)N4[C@@H]3c3ccc(O)cc3)cc2)[C@]12C(=O)Nc1ccc(I)cc12 | 0.011 | -0.123 | -0.201 | 0.126 | 0.344 | 0.929 | 0.718 | 0.308 (inactive) | -0.0935 | -0.367 | 1.42 | 0.882 (inactive) | 0.25 (inactive) | 2.77 (inactive) | 1.03 | -0.333 (inactive) | -0.138 | 0.674 | 0.169 | -0.194
9 | C=CCOC(=O)[C@H]1[C@@H]2C(=O)O[C@@H](c3ccccc3)[C@@H](c3ccccc3)N2[C@@H](c2ccc(OCCOC(=O)[C@@H]3C[C@@H]4C(=O)N[C@@H](CCCCN(C)C)C(=O)N4[C@@H]3c3ccc(O)cc3)cc2)[C@]12C(=O)Nc1ccccc12 | -0.0613 | 0.639 | -0.113 | 0.389 | 0.69 | 0.965 | 1.26 | 0.585 (inactive) | 0.29 | 0.0623 | 1.55 | 0.693 (inactive) | -2.78 (inactive) | 0.436 (inactive) | 2.57 | -1.6 (inactive) | 0.253 | 1.7 | 1.05 | -0.0177
10 | CC(C)(C)OC(=O)CC[C@]1(C(=O)NCC(O)CO)N=C(c2ccc(OCCCO)cc2)O[C@H]1c1ccccc1 (stereo not given in full) | 1.07 | 1.58 | -0.0099 | 0.391 | 0.493 | 0.866 | 1.33 | 0.974 (inactive) | 0.36 | -0.323 | -0.362 | -0.866 (inactive) | -0.956 (inactive) | -0.744 (inactive) | 3.45 | 1.91 (inactive) | 0.0424 | -0.837 | -0.89 | 0.109
